# Reference: PubChem BioAssay (EPA / NIEHS)
# The source made the active and inactive calls. The calls were made as follows: active = hit-call score of the fitted dose curve at least 0.9, where 1 is the maximum; inactive = score below 0.9.
# Target: Transcriptional activator Myb (Homo sapiens) (UniProt P10242)
# Assay: ATG_Myb_CIS: Attagene CIS-FACTORIAL HepG2 Assay for human Myeloblastosis (Myb) Proto-Oncogene Transcription Factor (AID 2282986)
# Details: HepG2 Attagene CIS-FACTORIAL Myb reporter transcription; actives raise or lower the signal
# Protocol: ATG_CIS is a cell-based, multiplexed-readout assay that uses HepG2, a human liver cell line, with measurements taken at 24 hours after chemical dosing in a 24-well plate.ATG_Myb_CIS is one of 52 assay component(s) measured or calculated from the ATG_CIS assay. It is designed to make measurements of mRNA induction, a form of inducible reporter, as detected with fluorescence intensity signals by Reverse transcription polymerase chain reaction (RT-PCR) and Capillary electrophoresis technology.Data from the assay component ATG_Myb_CIS was analyzed into 1 assay endpoint. This assay endpoint, ATG_Myb_CIS, was analyzed with bidirectional fitting relative to DMSO as the negative control and baseline of activity. Using a type of inducible reporter, measures of mRNA for gain or loss-of-signal activity can be used to understand the reporter gene at the transcription factor-level as they relate to the gene MYB. Furthermore, this assay endpoint can be referred to as a primary readout, because this assay has produced multiple assay endpoints where this one serves a reporter gene function. To generalize the intended target to other relatable targets, this assay endpoint is annotated to the dna binding intended target family, where the subfamily is MYB proteins.
# Human liver HepG2 cells are transiently transfected with multiple reporter transcription units (MRTUs) in 6-well plates using FuGene 6 reagent (Roche; 3 ml FuGene/1 mg DNA). The MRTU constructs are regulated by a cis-regulating element (promoter). […] A major difference between the CIS and TRANS system is that in CIS activities of endogenous TFs are measured, whereas the TRANS assay evaluates changes in activities of exogenous, chimeric NR-Gal4 proteins. […] At the end of 24 hour incubation, total RNA was isolated using TriZol reagent (Invitrogen). The isolated RNA is then reverse-transcribed using oligo(dT) primer and Mo-MLV reverse transcriptase (Invitrogen) with DNAse I (Ambion) treatment for 30 min. The one-tenth of the produced cDNA was amplified by PCR using Taq DNA polymerase (Invitrogen) and two reporter sequence-specific primers. The PCR products were fluorescently labeled by primer extension with 6-arboxyfluorescein (6-FAM) 5'-labeled reporter sequence-specific primer (2 min at 95 C, 20 s at 68 C and 10 min at 72 C) and these products were digested with 5U of HpaI (New England Biolabs) for 2h at 37 C. The fragments were purified using Qiaquick PCR columns (Qiagen), analyzed on an ABI 3130xL genetic analyzer (Applied Biosystems) with peak positions identified by using a set of X-rhodamine (ROX)-labeled MapMarker1000 molecular weight standards (BioVentures). The raw capillary electrophoresis data was processed using Attagraph software (Attagene).
# Transcriptional activator Myb (Homo sapiens), sequence (P10242 whole entry, looked up): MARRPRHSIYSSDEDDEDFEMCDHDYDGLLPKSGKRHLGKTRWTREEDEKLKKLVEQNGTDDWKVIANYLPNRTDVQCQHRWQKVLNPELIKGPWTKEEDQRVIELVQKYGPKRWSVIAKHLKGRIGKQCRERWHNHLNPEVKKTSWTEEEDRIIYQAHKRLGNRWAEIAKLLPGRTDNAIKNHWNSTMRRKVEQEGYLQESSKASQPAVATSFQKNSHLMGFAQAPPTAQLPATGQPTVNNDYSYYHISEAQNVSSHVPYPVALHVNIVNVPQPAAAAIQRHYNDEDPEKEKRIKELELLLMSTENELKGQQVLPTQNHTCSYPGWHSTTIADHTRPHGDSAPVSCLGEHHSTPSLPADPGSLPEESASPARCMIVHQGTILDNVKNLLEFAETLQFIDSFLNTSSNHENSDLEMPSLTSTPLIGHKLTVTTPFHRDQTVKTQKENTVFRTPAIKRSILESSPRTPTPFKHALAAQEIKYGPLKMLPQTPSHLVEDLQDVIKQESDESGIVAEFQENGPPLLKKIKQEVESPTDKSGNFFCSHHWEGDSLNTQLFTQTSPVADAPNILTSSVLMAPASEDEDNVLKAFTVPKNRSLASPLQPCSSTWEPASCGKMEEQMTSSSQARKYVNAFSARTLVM
row,SMILES,outcome
1,COc1cc2c(cc1OC)[C@@]13CCN4CC5=CCO[C@H]6CC(=O)N2[C@H]1[C@H]6[C@H]5C[C@H]43,inactive
2,O=C(O)C(F)(F)C(F)(F)C(F)(F)C(F)(F)C(F)(F)C(F)(F)F,inactive
3,C=C(C)C(=O)[O][Sn]([CH2]CCC)([CH2]CCC)[CH2]CCC,inactive
4,CCC(=O)C(CC(C)N(C)C)(c1ccccc1)c1ccccc1 (stereo not given),inactive
5,COC(=O)c1sccc1S(=O)(=O)NC(=O)Nc1nc(C)nc(OC)n1,inactive
6,NNC(=S)NN,inactive
7,COS(=O)(=O)c1ccc(C)cc1,inactive
8,C[C@]12CCC(=O)C[C@@H]1CC[C@@H]1[C@@H]2CC[C@]2(C)[C@@H](O)CC[C@@H]12,inactive
9,COP(=S)(OC)Oc1ccc(Sc2ccc(OP(=S)(OC)OC)cc2)cc1,inactive
10,CCC(C)(C)c1ccc(O)c(C(C)(C)CC)c1,inactive
11,Nc1ccc(Cl)cc1C(=O)c1ccccc1,inactive
12,CC12CC1(C)C(=O)N(c1cc(Cl)cc(Cl)c1)C2=O (stereo not given),inactive
13,CCOP(=S)(OCC)Oc1nc(Cl)c(Cl)cc1Cl,inactive
14,CCC(C)c1cccc(C(C)CC)c1O (stereo not given),inactive
15,O=S(=O)(c1ccc(Cl)cc1)c1ccc(Cl)cc1,inactive
16,CCOP(=O)(CN(CCO)CCO)OCC,inactive
17,CN(C)N=O,inactive
18,ClCc1cccnc1,inactive
19,O=Cc1cccc(Oc2ccccc2)c1,inactive
20,CN(CCCC(=O)c1cccnc1)N=O,inactive

row,SMILES,outcome
1,OCc1ccco1,inactive
2,COP(=S)(OC)Oc1ccc(S(=O)(=O)N(C)C)cc1,inactive
3,N#CN=C(N)N,inactive
4,CCOP(=S)(OCC)Oc1ccc(S(C)=O)cc1 (stereo not given),inactive
5,CCCCCCCCSC(=O)Oc1cc(Cl)nnc1-c1ccccc1,inactive
6,COP(=S)(OC)Oc1cc(Cl)c(Cl)cc1Cl,inactive
7,CC(C#N)CCC#N (stereo not given),inactive
8,C[C@@H]1C[C@@H]([C@H](O)CC2CC(=O)NC(=O)C2)C(=O)[C@@H](C)C1,inactive
9,CCc1ccccc1N,inactive
10,CC1CN1P(=O)(N1CC1C)N1CC1C (stereo not given),inactive
11,CCCCOCCOC(C)=O,inactive
12,CNC,inactive
13,[O-][Cl+2]([O-])O,inactive
14,Cc1ccc2ccccc2c1C,inactive
15,CC(C)(c1ccc(OCC2CO2)cc1)c1ccc(OCC2CO2)cc1 (stereo not given),inactive
16,CC(C)(OO)c1ccccc1,inactive
17,Oc1ccc(-c2ccccc2)cc1,inactive
18,CC(=[OH+])/C=C(/C)[O-].CC(=[OH+])/C=C(/C)[O-].CC(=[OH+])/C=C(/C)[O-].[Al],inactive
19,O=C(CCl)CCl,inactive
20,c1ccc(N=NNc2ccccc2)cc1,inactive
